From PubChem
MITF TRPM1 inh: inhibitors of MITF-dependent TRPM1 promoter reporter, primary screen, cell-based, SK-MEL-5, single point, luciferase; hit rate 0.83% among 330,000; SK-MEL-5 TRPM1 promoter luciferase, 24 h; inhibition, % at 12.5 µM;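 active = mean inhibition across replicates of 60% or more, whatever share of single replicates reaches that level; inconclusive = some that reach 60%, reason not given; inactive = mean inhibition across replicates below 60%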
LMP1 NFkB inh: EBV LMP1-driven NF-kappaB luciferase reporter inhibitors, primary screen, cell-based, luminescence, single point; LMP1-induced NF-kappaB luciferase reporter cells; inhibition, % at 12.5 µM; hit rate 0.69% among 350,000; in the data active = inhibition above about 41%; inconclusive = no clear call, values can overlap the other calls
TWEAK Fn14 block: inhibitors of TWEAK-Fn14 signaling, primary screen, luciferase reporter cells, uHTS; TWEAK-stimulated Fn14 reporter cells, luciferase luminescence, 8 h; inhibition, % at 10 µM; hit rate 2% among 360,000; in the data active = inhibition above about 50%
MITF TRPM1 HTS: activators of MITF-driven TRPM1 promoter reporter, primary screen, cell-based, SK-MEL-5, luciferase, single point; hit rate 0.75% among 300,000; AID 588334, 2011; SK-MEL-5 TRPM1-promoter luciferase, 24 h; % of positive control, neutral wells = 0; activation, % at 12.5 µM;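 active = mean activation of at least 80% with every replicate also reaching 80%; inconclusive = mean reaches 80% but some replicate falls short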
LGR2 antag: inhibitors of bursicon-induced LGR2 CRE-luciferase signal, primary screen, cell-based, HEK293, CRE-luciferase reporter, bursicon stimulation; Drosophila bursicon receptor LGR2 (rickets); bursicon-stimulated, 4 h; inhibition, % at 9.99 µM; hit rate 0.35% among 380,000;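 active = drop in luminescence signal, shown as inhibition above about 50% in the replicate tests, limit read from the data, passing the limit was not always enough; inconclusive = probably only some replicates passing the limit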;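 also: agonist challenge used bursicon conditioned medium at about half maximal strength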
TROY NFkB inh: inhibitors of TROY-driven NF-kB signaling, primary screen, Q293 LMP1-TROYcd cells, NF-kB luciferase, uHTS; inhibition, % at 10 µM; AID 1347056, 2019; hit rate 0.98% among 360,000; Q293 LMP1-TROYcd NF-kB luciferase reporter, 4 h;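 active = compounds whose plate-normalised and pattern-corrected inhibition of the luciferase reporter signal at the single screening dose is 50% or more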
Hits are given with their value; . = inactive; ? = inconclusive; / = not tested or not shown; ! = a repeat was not active. In the library only some 3% were active in any assay of this set; here they are far more common.

SMILES	MITF TRPM1 inh	LMP1 NFkB inh	TWEAK Fn14 block	MITF TRPM1 HTS	LGR2 antag	TROY NFkB inh
Cn1c(=O)c2c(nc(NCc3ccco3)n2C)n(C)c1=O	.	.	.	.	/	.
CN1CCN(C2Cc3ccccc3Sc3ccc(Cl)cc32)CC1 (stereo not given)	.	.	.	.	.	.
COC(=O)c1cc(-c2ccc(OC)cc2)n[nH]1	.	.	.	91	.	.
CO[C@H]1CC[C@H]2CCN(C)C(=O)C[C@@H](c3ccccc3)CN(C)C(=O)c3cccc(C#N)c3OC[C@H]1O2	/	/	/	/	.	/
O=C1CC(c2ccc3c(c2)OCO3)Sc2nc3ccccc3n21 (stereo not given)	.	.	89.1	.	54.5	83.9
COc1cc(NC(C)CCCNC(C)C)c2ncccc2c1OC (stereo not given)	.	.	.	.	.	.
Cc1ccc(C(=O)CSc2nnc3c4ccccc4nc(Cc4ccccc4)n23)cc1	.	.	.	.	.	65
O=c1c2c(nc3n1CCCCC3)sc1c(O)c(Br)ccc12	.	.	68	.	?	.
CCOc1ccc(-c2nnc(SCc3nnc(-c4ccccc4)o3)n2-c2ccccc2F)cc1	.	.	52	.	/	61
O=C(Cc1ccccc1)N[C@@H]1CC[C@@H](CC(=O)N2CCOCC2)O[C@@H]1CO	/	/	/	/	.	/
Cc1cccc(OCCCn2c(=O)sc3ccccc32)c1	.	.	.	.	.	.
CC1CCC2(CC1)NC(=O)N(CC(=O)NC(=O)Nc1ccc3c(c1)OCCO3)C2=O (stereo not given)	.	.	50	.	.	.
S=C(Nc1ccc(OCc2ccccc2)cc1)Nc1cccc(Cl)c1Cl	.	74	.	.	.	.
CN(C)c1ccc(C=c2c3cc([N+](=O)[O-])ccc3n3c2cc(-c2ccccc2)[n+]3C)cc1	95	.	76	.	.	.
O=C(CSc1nnc(-c2cccc(S(=O)(=O)N3CCOCC3)c2)n1C1CCCCCC1)NCc1ccccc1	.	47	.	.	/	.
N#CCCn1ccc(NC(=O)c2ccc(Cl)cc2)n1	.	.	67	.	/	/
CN(CC(=O)Nc1cccc(F)c1)CC(=O)N(C)CC(=O)Nc1ccccc1Br	.	73.0	.	.	.	.
N#CC(C#N)c1ccnc2ccccc12	/	43	59	/	.	.
CCOC(=O)c1c(-n2cnnn2)sc2c1CCCC2	.	.	.	.	.	.
CC(C)=NNc1nc(-c2ccccc2)cs1	.	.	.	.	.	.
O=C(N=C1N=C2C=CC=CN2Cc2ccccc21)c1ccc(S(=O)(=O)N2CCOCC2)cc1	.	.	.	84.0	.	.
COc1cccc(-c2ccc3c(c2)[C@@H]2[C@@H](CCN2C(=O)Nc2ccccc2OC)[C@@H](CO)N3C)c1	/	/	/	/	.	/
C=C1CC(COc2cc(=O)oc3ccccc23)(c2ccccc2)OC1=O (stereo not given)	94	67	67	.	/	58
O=C(Nc1cccc(OCC(=O)N2CCOCC2)c1)c1cccc([N+](=O)[O-])c1	.	.	.	.	.	.
Fc1cccc(Cl)c1CNc1ccc(N2CCCC2)cc1	.	.	57	.	.	.
SMILES	MITF TRPM1 inh	LMP1 NFkB inh	TWEAK Fn14 block	MITF TRPM1 HTS	LGR2 antag	TROY NFkB inh
CC(C)(C)OC(=O)NCc1ccc(CNC(=O)c2nc[nH]c2C(=O)NCc2ccccc2)cc1	.	.	.	.	.	.
COc1cccc(NC(=O)c2cc3ccccc3o/c2=N\O)c1	.	.	78	/	?	.
COc1ccc(S(=O)(=O)N(Cc2ccccc2)c2ccccc2C(=O)N2CCOCC2)cc1	.	.	93.5	.	.	.
CN(C)/C(=N\S(=O)(=O)c1ccccc1)c1ccc(F)cc1	.	.	52	.	.	.
Cc1ccc(Cc2c(-c3ccccc3)nc3c4ccccc4ccn23)cc1	/	/	59	/	.	67
O=C(COc1ccc2c(c1)OCO2)Nc1nccs1	.	.	66.0	.	60.5	.
C[C@@H]1CN([C@@H](C)CO)C(=O)Cc2cc(NS(=O)(=O)c3cn(C)cn3)ccc2O[C@@H]1CN(C)S(C)(=O)=O	/	/	/	/	.	/
CCOC(=O)c1sc(N/N=C/c2cccc(C)c2)nc1C	.	.	.	99	/	.
CC(=O)CC1=NC(C)(C)Cc2ccccc21	.	.	.	.	.	53
COCCn1c(C)cc(C(=O)COc2ccc(C)nc2[N+](=O)[O-])c1C	.	45	.	.	.	.
COc1ccc(/C=C/C(=O)c2ccc(C(=O)/C=C/c3ccc(OC)c(OC)c3)cc2)cc1OC	.	.	.	.	.	.
COc1ccccc1NC(=O)N(C)C[C@H]1Oc2ncc(Br)cc2C(=O)N([C@@H](C)CO)C[C@H]1C	/	/	/	/	.	/
O=C(NNc1ncnc2c1cnn2-c1cccc(Cl)c1)c1ccco1	.	.	.	.	.	.
CN=c1scc(-c2ccccc2F)n1/N=C/c1ccc(O)c(O)c1O	85.6	.	98.7	.	69.5	91.9
CCOC(=O)c1c(SCCN2CCCC2)n(-c2ccccc2)c(=S)n(-c2ccccc2)c1=O	96	.	.	.	.	.
O=C(c1ccc(-c2ccc(Cl)cc2Cl)o1)N1CCOCC1	.	.	.	147	.	.
COc1ccc(-c2coc3cc(OC(C)=O)ccc3c2=S)cc1	.	.	.	87	.	.
COc1cc(N(C)C)ccc1C=c1c2ccccc2n2c1cc(-c1ccccc1)[n+]2C	110	.	88	/	79	58
O=C([C@H]1[C@H](CO)[C@H]2Cn3c(cccc3=O)[C@H]2N1C(=O)CC1CC1)N1CCCCC1	/	/	/	/	.	/
COc1ccc2c3c(n(C)c2c1)[C@@H](CO)N(C(=O)NC(C)C)CC31CN(CC2CCOCC2)C1	/	/	/	/	.	/
COc1ccc(C(=O)Nc2nnc(-c3ccccc3)s2)cc1	.	.	.	.	.	.
CCc1c(C)nc2ccc(Br)cc2c1Cl	.	.	.	/	/	.
c1ccc2c(-c3ccc4nncn4c3)cncc2c1	/	/	78	/	.	.
COc1cccc(-c2ccc([C@H]3[C@@H](CO)N4CCCCN(Cc5cncnc5)C[C@H]34)cc2)c1	/	/	/	/	.	/
C[C@H]1CN([C@@H](C)CO)C(=O)Cc2cc(NC(=O)Nc3ccc4c(c3)OCO4)ccc2O[C@H]1CN(C)C(=O)Nc1ccccc1	/	/	/	/	.	/
CC1(C)CC(=O)c2sc(NC(=O)c3cccs3)nc2C1	.	.	54	.	/	.
O=C1C(=O)c2ccccc2C(O)=C1CCCCl	78	.	.	/	/	.
CCn1c(/C=C/Nc2ccccc2)[n+](CC)c2ccc(Cl)cc21	.	.	.	.	.	.
CO[C@@H]1CN(C)C(=O)c2ccc(NC(=O)C3CC3)cc2OC[C@H](C)N(C(=O)c2ccccn2)C[C@H]1C	/	/	/	/	.	/
O=C(NCc1ccccc1Cl)[C@@H]1[C@@H](CO)[C@@H]2Cn3c(cccc3=O)[C@@H]2N1C(=O)C1CCCC1	/	/	/	/	.	/
